Source: PubChem BioAssay (NCATS)
Where “and” joins values, the source holds several entries; their conditions need not be identical. Identical values can stand only once. Records with an inconclusive call do not appear. Entries that show only a call come without a potency. Values without a mark were called inactive. Calls of active or inactive are those of the source. Calls come from the whole dose curve; as a rule, active = well fitted inhibition curve with a large enough effect; inconclusive = small, poorly fitted or top-dose-only effect; inactive = flat fitted curve, though single readings scatter.

Tests used:
[1] = qHTS profiling for inhibitors of Plasmodium falciparum proliferation (AID 504749); for all read-outs here: nearly all actives have a fitted effect of over 60% in size; details: P. falciparum in erythrocytes, SYBR Green DNA, 72 h; for activity, negative = inhibition: at 28.7 µM (top of the series)
Outline: (§1)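 SYBR Green fluorescence (ex 485 nm, em 535 nm) reports parasite DNA after 72 h compound exposure of infected red cells at 0.3% parasitemia, 2.5% hematocrit; signal normalized to 0.29 uM artemisinin and vehicle wells.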

[2] = tested on: 3D7; assay: as above; details: P. falciparum in erythrocytes, SYBR Green DNA, 72 h; series mostly up to 28.7 µM
Outline: as §1

[3] = tested on: 7G8; assay: as above; details: P. falciparum in erythrocytes, SYBR Green DNA, 72 h; series mostly up to 28.7 µM
Outline: as §1

[4] = tested on: AA1029; assay: as above; details: P. falciparum in erythrocytes, SYBR Green DNA, 72 h; series mostly up to 28.7 µM
Outline: as §1

[5] = tested on: AS120; assay: as above; details: P. falciparum in erythrocytes, SYBR Green DNA, 72 h; series mostly up to 28.7 µM
Outline: as §1

[6] = tested on: ATS189; assay: as above; details: P. falciparum in erythrocytes, SYBR Green DNA, 72 h; series mostly up to 28.7 µM
Outline: as §1
Potency is the fitted concentration of half-maximal effect.

Row | Compound | activity, negative = inhibition ([1]; parasite line A) | activity, negative = inhibition ([1]; parasite line B) | Potency [2] | Potency [3] | Potency [4] | Potency [5] | Potency [6] | Potency ([1]; parasite line A) | Potency ([1]; parasite line B)
1 | COc1ccc2c3c1O[C@H]1C(=O)CC[C@H]4[C@@H](C2)N(C)CC[C@]314 | 0.497% | -7.39% | inactive | inactive | inactive | inactive | inactive |  | 
2 | O=[N+]([O-])c1cc(I)c(O)c(I)c1 | -8.29% | -20.5% | inactive | inactive | inactive | inactive | inactive |  | 
3 | CC[N+](C)(CC)CCOC(=O)C(O)(c1ccccc1)c1ccccc1 | 5.27% | 8.78% | inactive | inactive | inactive | inactive | inactive |  | 
4 | CC(C)(O)C1C2OC(=O)C1C1(O)CC3OC34C(=O)OC2C14C (stereo not given) | 13.7% | 0.0355% | inactive | inactive | inactive | inactive | inactive |  | 
5 | ClCC1CO1 (stereo not given) | 2.63% | -1.12% | inactive | inactive | inactive | inactive | inactive |  | 
6 | [N-]=[N+]=CC(=O)OCC(N)C(=O)O (stereo not given) | 3.54% | -4.07% | inactive | inactive | inactive | inactive | inactive |  | 
7 | O=c1[nH]cc(N(CCCl)CCCl)c(=O)[nH]1 | -0.577% | -4.63% | inactive | inactive | inactive | inactive | inactive |  | 
8 | O=C(O)C(Cl)(Cl)Cl | 7.18% | 2% | inactive | inactive | inactive | inactive | inactive |  | 
9 | CC(=O)OO | 5.76% | 13% | inactive | inactive | inactive | inactive | inactive |  | 
10 | O=C1CCCCC1CN1CCCCC1 (stereo not given) | 6.14% | 5.73% | inactive | inactive | inactive | inactive | inactive |  | 
11 | C=CCC1(C(C)CCC)C(=O)N=C(S)NC1=O (stereo not given) | -5.63% | -5% | inactive | inactive | inactive | inactive | inactive |  | 
12 | c1csc(C2(N3CCCCC3)CCCCC2)c1 | -2.88% | 1.73% | inactive | inactive | inactive | inactive | inactive |  | 
13 | [O]=[Cr](=[O])([OH])[O][Cr](=[O])(=[O])[OH] | -8.13% and -2.73% | -2.72% and -3.46% | inactive | inactive | inactive | inactive | inactive |  | 
14 | FC(F)OC(F)(F)C(F)Cl (stereo not given) | 10.8% | 14% | inactive | inactive | inactive | inactive | inactive |  | 
15 | O=[N+]([O-])c1ccc(F)c([N+](=O)[O-])c1 | 14.6% | 11.6% | inactive | inactive | inactive | inactive | inactive |  | 
16 | O=C(CS(=O)C(c1ccccc1)c1ccccc1)NO (stereo not given) | -13.7% | 0.0253% | inactive | inactive | inactive | inactive | inactive |  | 
17 | Cn1sc(Cl)cc1=O | 11.9% | 7.44% | inactive | inactive | inactive | inactive | inactive |  | 
18 | O=C(NCNC(=O)NC1C(=O)NC(=O)N1CO)NC1C(=O)NC(=O)N1CO (stereo not given) | 15.1% | 8.84% | inactive | inactive | inactive | inactive | inactive |  | 
19 | ClC=C(Cl)Cl | 6.3% | 0.959% | inactive | inactive | inactive | inactive | inactive |  | 
20 | COc1ccc(OC)c(C(O)C(C)N)c1 (stereo not given) | 12.5% | -2.03% | inactive | inactive | inactive | inactive | inactive |  | 
21 | CCC(C)(S(=O)(=O)CC)S(=O)(=O)CC | 9.02% | 9.51% | inactive | inactive | inactive | inactive | inactive |  | 
22 | N#CN | 10.5% | 6.79% | inactive | inactive | inactive | inactive | inactive |  | 
23 | C#CC(C)(O)CC (stereo not given) | 3.88% | -6.77% | inactive | inactive | inactive | inactive | inactive |  | 
24 | Oc1cccc[c]1[Hg][Cl] |  |  | 8.91 µM (active) | 1.78 µM (active) | 11.2 µM (active) | 7.94 µM (active) | 12.6 µM (active) | 5.01 µM (active) | 6.31 µM (active)
25 | C=CCN=C=S | -3.28% | 7.56% | inactive | inactive | inactive | inactive | inactive |  | 
